BAZ2B block: qHTS Assay for Inhibitors of BAZ2B. Bromodomain adjacent to zinc finger domain protein 2B (Homo sapiens), Q9UIF8. AlphaScreen BAZ2B-H3K14Ac peptide displacement. Potency, µM (top dose mostly 114 µM), for inactives: at the highest dose activity change, negative = inhibition, hits mostly inhibitors. actives 4.4% (n = 360,000); also: % is scaled to controls: 0 for no effect and ±100 for the full control effect; nearly all actives have a fitted effect of over 60% in size
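BAZ2B 50 nM plus b-H3(5-23)K14Ac 50 nM, PBS pH 7.4/0.01% Tween-20, 30 min RT; compound added (max 110 uM), 30 min RT; streptavidin donor/Ni-chelate acceptor beads 10 ug/mL final, 20 min dark; AlphaScreen read.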
JMJD2A Tudor: qHTS Assay for Inhibitors of JMJD2A-Tudor Domain; Lysine-specific demethylase 4A (Homo sapiens), O75164; AlphaScreen JMJD2A-Tudor / H3K4me3 peptide binding; Potency, µM (titrated, usually from 114 µM), without a hit: at the top dose activity change, negative = inhibition, hits mostly inhibitors; actives 4.4% (n = 390,000); also: % is scaled to controls: 0 for no effect and ±100 for the full control effect; nearly all actives have a fitted effect of over 50% in size
Sfp inh: qHTS Assay for Inhibitors of Bacillus subtilis Sfp phosphopantetheinyl transferase (PPTase); Potency, µM, for inactives: largest response in the series, negative = inhibition, most hits filed as inhibitors; AID 1490, 2009; Biochemical Sfp PPTase activity, qHTS; actives 3.5% (n = 310,000);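 also: the enzyme is Sfp with the accession as filed and its product quenches rhodamine fluorescence; 0% = enzyme reaction without inhibitor and -100% = no enzyme wells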
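Reaction rates are the 30-min fluorescence difference (ex 525, em 598 nm) in wells containing 15 nM Sfp, 5 uM rhodamine-CoA and 12.5 uM BHQ-2-YbbR at pH 7.6 with 10 mM MgCl2.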
HP1b binding inh: HTS for Inhibitors of HP1-beta Chromodomain Interactions with Methylated Histone Tails. Chromobox protein homolog 1 (Homo sapiens), P83916. actives 0.56% (n = 390,000). AlphaScreen HP1-beta / biotin-H3K9me3 peptide binding. Potency, µM (top dose mostly 114 µM), for inactives: at the top dose activity change, negative = inhibition, hits mostly inhibitors; also: nearly all actives have a fitted effect of over 70% in size
Target sequence (P83916 whole entry, looked up): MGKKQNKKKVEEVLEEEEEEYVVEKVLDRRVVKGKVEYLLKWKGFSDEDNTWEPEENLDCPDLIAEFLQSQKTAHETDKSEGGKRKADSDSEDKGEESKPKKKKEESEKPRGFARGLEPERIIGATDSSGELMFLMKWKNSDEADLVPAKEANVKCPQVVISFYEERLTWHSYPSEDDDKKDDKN
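AlphaScreen: HP1-beta (50 nM) preformed 30 min with biotin-H3(1-18)K9me3 peptide (50 nM) in PBS pH 7.4, 0.01% Tween-20. Compound added for 30 min at RT, then streptavidin donor/nickel chelate acceptor beads (10 ug/mL) for 30 min.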
TDP1 inh: qHTS Assay for Inhibitors of Tyrosyl-DNA Phosphodiesterase (TDP1) | recombinant TDP1, AlphaScreen DNA substrate cleavage | AID 485290, 2010 | Tyrosyl-DNA phosphodiesterase 1 (Homo sapiens), Q9NUW8 | Potency, µM (series often up to 130 µM), for the others: at the top dose activity change, negative = inhibition, hits mostly inhibitors | actives 0.28% (n = 350,000); also: % is scaled to controls: 0 for no effect and ±100 for the full control effect; nearly all actives have a fitted effect of over 40% in size
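Recombinant E. coli-expressed Tdp1 (1 nM) preincubated with compound 15 min at RT, then 5'-biotin/3'-phosphotyrosine-FITC DNA substrate (15 nM) added for 5 min. AlphaScreen beads (10 ug/ml) added, 10 min RT; tyrosine-FITC cleavage read as signal loss.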
G9a inh: qHTS Assay for Inhibitors of Histone Lysine Methyltransferase G9a; Histone-lysine N-methyltransferase EHMT2 (Homo sapiens), Q96KQ7; G9a H3K9 monomethylation, AlphaScreen, 2 h; Potency, µM (titrated, usually from 102 µM), without a hit: at the highest dose activity, negative = inhibition, usual class: inhibitors; actives 8.8% (n = 350,000); also: % is scaled to controls: 0 for no effect and ±100 for the full control effect; nearly all actives have a fitted effect of over 75% in size
Target sequence (Q96KQ7 913-1193 limits assumed): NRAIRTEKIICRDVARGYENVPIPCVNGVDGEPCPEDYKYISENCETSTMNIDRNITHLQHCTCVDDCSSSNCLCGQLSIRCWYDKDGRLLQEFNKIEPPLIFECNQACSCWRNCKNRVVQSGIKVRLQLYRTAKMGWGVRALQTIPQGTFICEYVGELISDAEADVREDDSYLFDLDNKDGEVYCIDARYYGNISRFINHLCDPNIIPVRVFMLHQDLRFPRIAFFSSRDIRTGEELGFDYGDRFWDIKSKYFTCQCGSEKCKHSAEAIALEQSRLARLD
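Step 1: enzyme (final 20 nM) with compound, 15 min RT. Step 2: substrate peptide 500 nM and SAM 20 uM, 2 h RT. Step 3: anti-H3K9me1 antibody and AlphaScreen beads, 10 min, then plate read.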
Active calls of the source: *; i = inactive; ? = inconclusive; . = no result given; ! = a repeat was not active; [ ] = another dose, or the depositor's remark. An excerpt weighted towards active compounds, which were near 12% of everything screened. Calls follow the shape of the dose curve; as a rule, active = well fitted curve in the direction sought with a large enough effect; inconclusive = small, poorly fitted or top-dose-only effect, or another doubt; inactive = no such curve, though single readings can be large; an effect the other way counts as inactive or inconclusive. Potency is read from the fitted curve at half-maximal effect.

SMILES	BAZ2B block	JMJD2A Tudor	Sfp inh	HP1b binding inh	TDP1 inh	G9a inh
CN(C)c1ccc(CNC(=O)C2CCN(c3nc4ccccc4[nH]3)CC2)cc1	?	?	.	-4%[57 µM]	3%	16µM*
CCN(c1ccccc1)S(=O)(=O)c1ccc(C(=O)N(CCN(C)C)c2nc3c(F)cc(F)cc3s2)cc1	-15%	.	3%	.	9%[56.1 µM]	45µM*
COc1ccc(OC)c(NC(=O)CSc2nc(-c3ccccc3C)nc3cc(=O)[nH]n23)c1	-22%	-18%	.	-4%	5%	-8%[59 µM]
CN1CCN(c2ccc(NC(=S)NC(=O)/C=C/c3ccco3)cc2)CC1	?	?	-23%	-21%	12%	45µM*
COc1ccc(S(=O)(=O)N2CCC(C(=O)Nc3ccccc3)CC2)cc1OC	3%	-9%	.	20%	.	3%[59 µM]
COc1ccc2nc(N3CCC(C)CC3)c(C#N)cc2c1	i	489%	40µM*	i	0%	421%[59 µM]
Cc1ccccc1-c1nc(CS(=O)CC(=O)NC(C)CCc2ccccc2)c(C)o1 (stereo unspecified)	?	-31%	-13%	20%	10%	71µM*
COc1ccc2ccc(O)c(CN(C)CC(=O)Nc3ccccc3C(F)(F)F)c2c1	-13%	?	-9%	-20%	8%[0.0935 µM]	7.9µM*
O=C1c2ccccc2-c2onc3c(NCCO)cc(NC4CCCCC4)c1c23	3.5µM*	7.9µM*	.	?	17%	2.2µM*
O=C(CN1CCN(CC(=O)Nc2ccccc2F)CC1)Nc1ccc2c(c1)OCCO2	-16%	-10%	24%	20%	-4%	35µM*
CCn1c(CSCc2ccccc2)n[nH]c1=S	-25%	18µM*	10%	23%	5%	7.1µM*
COc1ccc(-c2cc(C(=O)Nc3c(C(=O)c4ccc(C)c(F)c4)oc4ccccc34)no2)cc1	4%	5%	.	41%	-1%	1%[59 µM]
CCN1C(=O)[C@H]2[C@H]3CN=C(SCc4ccc(C#N)cc4)N3[C@@](Cc3ccccc3)(C(=O)OC)[C@H]2C1=O	.	-36%	.	34%	1%[56.1 µM]	.
CC(C)n1c(SCC(=O)Nc2ccc(N3CCOCC3)cc2)nnc1-c1ccco1	-16%	32µM*	5%	31%	10%	-39%
O=C(OOC(=O)c1ccccc1)c1ccccc1	.	.	0%	.	11%	28%[59 µM]
CCc1ccc(CNC(=O)CN2C(=O)CSc3ccc(S(=O)(=O)N4CCOCC4)cc32)cc1	1%	-13%	.	31%	5%	3%[59 µM]
CCN(CC)c1ccc(NC(=O)CCS(=O)(=O)c2cc3c(cc2Cl)NC(=O)CO3)c(C)c1	-1%	-16%	.	37%	-3%	-5%[59 µM]
CCOc1ccc2nc3sc(C(=O)N4CCOCC4)c(N)c3cc2c1	-37%	-15%	32µM*	11%	-2%	?
Cc1ccc(-c2nn(-c3ccccc3)cc2/C=N/n2c(-c3ccncc3)n[nH]c2=S)cc1	-3%	?	19%	17%	.	?
Cc1c(NC(=O)c2ccc(-c3ccc([N+](=O)[O-])cc3Cl)o2)c(=O)n(-c2ccccc2)n1C	-35%	-18%	0%	16%	2%	-9%
Cc1cc(C(=O)O)ccc1-n1c(C)cc(C=C2C(=O)c3ccccc3C2=O)c1C	-35%	?	-21%	-15%	.	28µM*
CCCC(C)c1nnc(NC(=O)CS(=O)(=O)Cc2ccccc2)s1 (stereo unspecified)	-6%	-29%	-29%	?	-2%	8.9µM*
O=C1NC(NS(=O)(=O)c2ccccc2)(C(F)(F)F)C(=O)N1CCc1ccccc1 (stereo unspecified)	3%	2%	15%	25%	10%	8%
N[C@@H](Cc1c[nH]c2ccc(O)cc12)C(=O)O	?	?	-26%	-21%	9%[56.1 µM]	8.4µM*!

Screening results deposited in PubChem by National Center for Advancing Translational Sciences (NCATS).
